Experiment [1] is described as follows: compound effects on lung adenocarcinoma cell viability – A549, calcein-AM fluorescence, 48 h, basal, profiling panel (AID 1162). Note: test concentration not given here. As to conditions: higher = more signal.
The nature of experiment [2]: compound effects on differentiated 3T3-L1 adipocyte viability – cell-based, 3T3-L1 adipocytes, calcein-AM fluorescence, 48 h, basal, profiling panel (AID 1163). Note: test concentration not given here. As to conditions: 3T3-L1 adipocytes viability, higher = more signal.
Experiment [3] is described as follows: compound effects on hepatocellular carcinoma cell viability – HepG2, calcein-AM fluorescence, 48 h, basal, profiling panel (AID 1164). Note: test concentration not given here. The settings on record: higher = more signal.
A short description of experiment [4]: compound effects on multiple myeloma cell viability – MM1S, calcein-AM fluorescence, 48 h, basal, profiling panel (AID 1165).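 Note: viability of MM1S multiple myeloma cells under basal unstimulated conditions; test concentration not given here.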 The settings on record: higher = more signal.
Experiment [5] is described as follows: calcein-AM signal in unstimulated myeloma cells – cell-based, calcein-AM fluorescence, 48 h, PK04 Diversity Set, profiling panel (AID 1166).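 Note: cells grown under basal conditions without added stimulus; test concentration not given here.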 The settings on record: RPMI8226 myeloma viability, higher = more signal.
A short description of experiment [6]: JC-1 mitochondrial signal, unstimulated HepG2 cells – cell-based, JC-1 fluorescence, 24 h, 100 nL compound, profiling panel (AID 1167). Note: test concentration not given here. As to conditions: HepG2 mitochondrial potential, higher = more signal.
Experiment [7] in a line: JC-1 mitochondrial signal, unstimulated adipocytes – cell-based, JC-1 fluorescence, 3T3-L1 adipocytes, 24 h, 100 nL compound, profiling panel (AID 1168). Note: test concentration not given here. The settings on record: JC-1 mitochondrial fluorescence, higher = more signal, called active from +8 up or from −8 down.
A short description of experiment [8]: JC-1 mitochondrial signal, unstimulated myeloma cells – cell-based, JC-1 fluorescence, RPMI8226, 24 h, 100 nL compound, profiling panel (AID 1169). Note: test concentration not given here. The settings on record: JC-1 mitochondrial potential fluorescence, higher = more signal.
A short description of experiment [9]: JC-1 mitochondrial signal, unstimulated MM1S myeloma – cell-based, JC-1 fluorescence, 24 h, 100 nL compound, profiling panel (AID 1170). Note: test concentration not given here. The settings on record: MM1S mitochondrial potential, higher = more signal.
Experiment [10] is described as follows: resazurin metabolic signal in A549 cells – cell-based, resazurin fluorescence, 24 h, PK04 Diversity Set, profiling panel (AID 1171). Note: test concentration not given here. The settings on record: A549 viability, higher = more signal, called active from +8 up or from −8 down. On the technique in general: Resazurin is reduced to fluorescent resorufin, in cell work by metabolically active cells.
Experiment [11] in a line: resazurin metabolic signal in HepG2 cells – cell-based, resazurin fluorescence, 24 h, PK04 Diversity Set, profiling panel (AID 1172). Note: test concentration not given here. As to conditions: HepG2 viability, higher = more signal.
A short description of experiment [12]: budding yeast growth changes without added modifier – OD600, strain BY4716, 24 h, basal condition, primary screen (AID 1173). As to conditions: S. cerevisiae BY4716 growth, OD600, 24 h; higher = more signal, called active from +8 up or from −8 down.
Experiment [13] can be described thus: viability profiling in MM1S myeloma cells – cell-based, resazurin fluorescence, basal, 24 h, PK04 Diversity Set, profiling panel (AID 1174). Note: test concentration not given here. The settings on record: higher = more signal, called active from +8 up or from −8 down.
Experiment [14] deals with Dihydroorotate dehydrogenase (quinone), mitochondrial (Plasmodium falciparum (isolate 3D7)) (UniProt Q08210). The experiment in a line: inhibition of P. falciparum DHODH – biochemical, C-terminal His tag, absorbance 600 nm, primary screen (AID 1175).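 Note: recombinant parasite enzyme with a five histidine tag at its C terminus; test concentration not given here.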 The settings on record: PfDHODH enzyme, DCIP absorbance 600 nm; higher = more signal, called active from +8 up or from −8 down.

Experiment [15] can be described thus: inhibition of PAO1 biofilm formation – strain PAO1, LB-PBS medium, absorbance 600 nm, primary screen (AID 1176). Note: test concentration not given here. As to conditions: P. aeruginosa PAO1 growth/biofilm, A600, 12 h; higher = more signal.
Experiment [16] in a line: growth modulation of vineyard yeast isolate – strain RM11-1a, OD600, basal, 24 h, primary screen (AID 1177).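 Note: cultures grown under basal conditions with no added stressor; test concentration not given here.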 As to conditions: S. cerevisiae RM11-1a growth, OD600, 24 h; higher = more signal, called active from +8 up or from −8 down.
Experiment [17] is described as follows: growth of efflux-deficient E. coli DRC39 – strain DRC39, OD650, 24 h, E. coli filamentation inducers, primary screen (AID 1178).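 Note: growth measured as culture turbidity by optical density at 650 nm; test concentration not given here.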 The settings on record: E. coli DRC39 acrAB, higher = more signal, called active from +8 up or from −8 down.
A short description of experiment [18]: growth of efflux-deficient E. coli DRC39 – strain DRC39, OD650, 48 h, E. coli filamentation inducers, primary screen (AID 1179).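 Note: screen aims at cell division blockers that make cells filament.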 As to conditions: E. coli DRC39 delta-acrAB growth, higher = more signal, called active from +8 up or from −8 down.
Experiment [19] in a line: viability profiling in RPMI8226 myeloma cells – cell-based, resazurin fluorescence, basal, 24 h, PK04 Diversity Set, profiling panel (AID 1180).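 Note: RPMI8826 multiple myeloma cell line at 5000 cells per well; test concentration not given here.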 The settings on record: higher = more signal.
Experiment [20] concerns the target E3 ubiquitin-protein ligase XIAP (Homo sapiens) (UniProt P98170). The experiment in a line: small molecules binding XIAP protein – biophysical, small-molecule microarray, fluorescence 635 nm, primary screen (AID 1181).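 Note: score merges 667 nm emission and signal to noise over triplicate slides.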 The settings on record: higher = more signal.

The source of these data is PubChem BioAssay.

Active and inactive are the calls of the source. Unless noted, the rule behind the calls is not given here.

Sequence of Dihydroorotate dehydrogenase (quinone), mitochondrial (Plasmodium falciparum (isolate 3D7)) (Q08210 whole entry, looked up): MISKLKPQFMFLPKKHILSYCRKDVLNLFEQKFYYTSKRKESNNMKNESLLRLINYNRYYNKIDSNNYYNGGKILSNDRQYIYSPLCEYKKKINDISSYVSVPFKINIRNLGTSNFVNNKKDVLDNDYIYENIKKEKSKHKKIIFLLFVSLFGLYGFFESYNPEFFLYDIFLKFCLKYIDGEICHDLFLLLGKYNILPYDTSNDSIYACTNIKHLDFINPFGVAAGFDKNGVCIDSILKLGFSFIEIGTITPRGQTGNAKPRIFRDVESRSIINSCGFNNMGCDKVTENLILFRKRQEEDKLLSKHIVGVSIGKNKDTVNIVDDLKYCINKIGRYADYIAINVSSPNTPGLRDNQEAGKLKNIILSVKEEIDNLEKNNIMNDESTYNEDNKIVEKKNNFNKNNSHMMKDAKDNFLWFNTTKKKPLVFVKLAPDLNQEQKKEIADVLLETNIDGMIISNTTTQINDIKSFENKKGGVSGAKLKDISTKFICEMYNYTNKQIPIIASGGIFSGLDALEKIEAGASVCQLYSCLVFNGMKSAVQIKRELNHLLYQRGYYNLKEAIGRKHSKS
Sequence of E3 ubiquitin-protein ligase XIAP (Homo sapiens) (P98170 whole entry, looked up): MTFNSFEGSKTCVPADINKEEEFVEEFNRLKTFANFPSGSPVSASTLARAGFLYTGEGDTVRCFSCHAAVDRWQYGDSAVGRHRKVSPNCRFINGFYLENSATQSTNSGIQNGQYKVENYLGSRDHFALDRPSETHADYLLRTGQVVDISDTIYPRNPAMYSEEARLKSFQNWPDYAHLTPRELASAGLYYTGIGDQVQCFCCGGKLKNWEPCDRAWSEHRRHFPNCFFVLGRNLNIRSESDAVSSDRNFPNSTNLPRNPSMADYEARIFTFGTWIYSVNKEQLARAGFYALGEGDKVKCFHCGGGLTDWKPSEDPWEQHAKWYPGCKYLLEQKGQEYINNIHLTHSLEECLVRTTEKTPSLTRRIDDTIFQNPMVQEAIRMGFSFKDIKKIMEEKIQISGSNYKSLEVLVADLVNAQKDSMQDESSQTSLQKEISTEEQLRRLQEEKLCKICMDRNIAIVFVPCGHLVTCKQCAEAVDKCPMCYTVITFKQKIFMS

For `[N-]=[N+]=NCc1ccccc1C[C@@]1(C(=O)NCC(O)CO)N=C(c2ccc(OCCCO)cc2)O[C@@H]1c1ccccc1CN=[N+]=[N-]` (stereo not given in full), the z-score in experiment [1] was -1.05; in experiment [2], 0.208; in [3], -0.0726; in experiment [4] it was -1.4; in [5] it was -2.2; in [6], -0.382. In addition, the z-score in [7] is -1.04 (inactive); in experiment [8] it was -0.762; in experiment [9], -0.737; in [10], -0.2 (inactive); in [11], 0.376; in experiment [12], -0.247 (inactive). Further, the z-score in [13] was -1.3 (inactive); in experiment [15], 2.33 (inactive); in experiment [16], 0.0651 (inactive); in experiment [17], 0.322 (inactive); in experiment [18], -0.0665 (inactive); in experiment [19], -1.03. Further, the results for the composite z-score in experiment [14] and in experiment [20] were 0.34 (inactive) and -0.377, respectively.
Consider `O=C(O)[C@H]1C[C@H]2C(=O)NCC(=O)N2[C@H]1c1ccc(O)cc1`, for which the z-score in [1] was 1.14; in experiment [2], 0.108; in experiment [3], 0.752; in experiment [4], -2.55; in experiment [5], -0.593; in experiment [6] it was 2.37. In addition, the z-score was -0.262 (inactive) in [7]; -0.629 in experiment [8]; -1.43 in [9]; 0.672 (inactive) in experiment [10]; 1.46 in experiment [11]; -1.25 (inactive) in experiment [12]. Further, the z-score was 0.866 (inactive) in experiment [13]; 0.0904 (inactive) in experiment [15]; -0.804 (inactive) in [16]; 1.49 (inactive) in experiment [17]; 1.51 (inactive) in experiment [18]; 0.839 in experiment [19]. Also, the composite z-score in experiment [14] was -0.592 (inactive); in experiment [20] it was -0.211.
Regarding `C=C(C(=O)CC[C@H](OC(C)=O)c1ccc(OCCO)cc1)C(C)C`, the z-score in experiment [1] is -0.809; in experiment [2], -0.38; in experiment [3], -1.22; in experiment [4] it was -0.984; in experiment [5], -1.73; in experiment [6] it was -1.05. The z-score was -0.00642 (inactive) in [7]; 0.364 in experiment [8]; 0.19 in [9]; -0.358 (inactive) in experiment [10]; 0.163 in [11]; -16.2 (active) in [12]. The z-score in experiment [13] is 0.192 (inactive); in experiment [15] it was -1.21 (inactive); in experiment [16] it was -21.4 (active); in [17], -0.135 (inactive); in [18], 0.204 (inactive); in [19], -0.349. Also, the composite z-score in [14] is -8.01 (active); in experiment [20] it was -0.177.
For `COc1ccc(C#Cc2ccc3c(c2)[C@]2(C(=O)N3)[C@H](c3ccc(O)cc3)N3[C@H](c4ccccc4)[C@H](c4ccccc4)OC(=O)[C@H]3[C@@H]2C(=O)N2CCCCCCC2)cc1`, the z-score in [1] is 0.334; in experiment [2], 1.01; in [3] it was 0.629; in experiment [4] it was -0.0384; in experiment [5], -0.208; in [6], 0.269. In addition, the z-score in experiment [7] is 3.48 (inactive); in experiment [8], -0.538; in experiment [9], 0.366; in [10] it was -0.531 (inactive); in experiment [11] it was -0.527; in experiment [12], -1.15 (inactive). Further, the z-score was 0.0901 (inactive) in experiment [13]; 1.44 (inactive) in [15]; -0.404 (inactive) in experiment [16]; -0.525 (inactive) in [17]; -0.469 (inactive) in experiment [18]; 0.326 in [19]. For the same compound, the composite z-score is -1.4 (inactive) in [14] and 0.536 in experiment [20].
`NC(=O)NCC#Cc1ccc2c(c1)[C@]1(C(=O)N2)[C@H](C(=O)NC[C@H](O)c2ccccc2)[C@H]2C(=O)O[C@H](c3ccccc3)[C@H](c3ccccc3)N2[C@@H]1c1ccc(O)cc1`: the z-score in experiment [1] is 0.423; in experiment [2] it was -1.13; in [3] it was -0.284; in [4] it was -1.32; in experiment [5], 0.579; in experiment [6], -3.36. For the same compound, the z-score in experiment [7] was -2.46 (inactive); in experiment [8], -1.16; in experiment [9], -1.49; in experiment [10], -0.471 (inactive); in [11], -0.0042; in experiment [12] it was 1.56 (inactive). Further, the z-score in [13] is -0.027 (inactive); in experiment [15], 1.32 (inactive); in experiment [16] it was 2.12 (inactive); in experiment [17] it was 0.346 (inactive); in experiment [18], 0.0233 (inactive); in [19] it was -0.518. Also, the composite z-score in [14] was 0.389 (inactive); in experiment [20] it was 0.15.
Regarding `CC(C)(C)OC(=O)CC[C@]1(C(=O)N2CCCCC2)N=C(c2ccc(OCCCO)cc2)O[C@H]1c1ccccc1N=[N+]=[N-]`, the z-score in experiment [1] was 1.12; in [2] it was 0.768; in [3], 0.63; in experiment [4], -2.03; in [5], -0.99; in experiment [6], 1.18. In addition, the z-score in experiment [7] is 1.92 (inactive); in experiment [8], -0.862; in [9] it was -0.715; in experiment [10], -0.0762 (inactive); in experiment [11], 0.188; in [12] it was 0.367 (inactive). In addition, the z-score in experiment [13] is -1.79 (inactive); in experiment [15] it was 0.466 (inactive); in [16], 1.01 (inactive); in experiment [17] it was 1.82 (inactive); in experiment [18] it was 1.04 (inactive); in [19], -1.32. Besides, the composite z-score in experiment [14] was 0.107 (inactive); in experiment [20], -0.0304.
For the compound `O=C1O[C@H](c2ccccc2)[C@H](c2ccccc2)N2[C@H]1[C@@H](C(=O)N1CCN(c3ncccn3)CC1)[C@]1(C(=O)Nc3ccccc31)[C@H]2c1ccc(OCCO)cc1`, the z-score in [1] is 0.404; in experiment [2] it was 1.35; in [3], 0.121; in experiment [4], 0.0498; in [5] it was -2.17; in [6] it was -0.592. In addition, the z-score is 1.53 (inactive) in [7]; -1.16 in experiment [8]; -0.537 in experiment [9]; 1.18 (inactive) in experiment [10]; 1.42 in [11]; 1.4 (inactive) in [12]. The z-score in experiment [13] was 0.792 (inactive); in [15], 1.55 (inactive); in [16], 1.81 (inactive); in experiment [17], 0.774 (inactive); in [18] it was 0.0049 (inactive); in [19] it was 0.368. Moreover, the composite z-score in [14] was 1.12 (inactive); in experiment [20], 0.109.
